# Data: PubChem BioAssay AID1159580 (chemical genetic matrix, 2015)
# Out of some 5,500 compounds screened, about 2,000 (36%) were called active. Not shown: some 18% with an inconclusive outcome. The list shows a part of the results. Values without a mark were called inactive. No stated cut-off is given here; in the data, active means normalized growth mostly below about 0.91 (no sharp cut-off); inconclusive means no clear call, values can overlap the other calls; inactive means mostly above about 0.92.
# Experiment: chemical genetic growth profiling, strain panel (AID 1159580);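 further: tested at 20 µM; growth read once vehicle control cultures reached saturation at 30 °C; 1 = growth at the plate median or of vehicle wells; lower values mean less growth of the strain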
# Conditions: S. cerevisiae deletion strains, growth OD
# [1] = locus YAL013W, strain DEP1, active compounds read low
# [2] = locus YAL040C, strain CLN3, active compounds read low
# [3] = locus YDR363W, strain ESC2, active compounds read low
# [4] = locus YER002W, strain NOP16, active compounds read low
# [5] = locus YJR075W, strain HOC1, active compounds read low
# [6] = locus YNL153C, strain GIM3, active compounds read low
# [7] = locus YNL175C, strain NOP13, active compounds read low
# [8] = locus YNL197C, strain WHI3, active compounds read low
# [9] = locus YNL224C, strain SQS1, active compounds read low
# [10] = locus YOR083W, strain WHI5 (second series), active compounds read low
# [11] = locus YDR150W, strain NUM1, active compounds read low
# [12] = locus YGR078C, strain PAC10, active compounds read low
# [13] = locus YMR263W, strain SAP30, active compounds read low
# [14] = locus YNL322C, strain KRE1, active compounds read low
# [15] = locus YPL055C, strain LGE1, active compounds read low
# [16] = locus YPL241C, strain CIN2, active compounds read low
# [17] = locus YCL061C, strain MRC1 (second series), active compounds read low
# [18] = locus YMR307W, strain GAS1, active compounds read low
structure (smiles),measurement,setting,value
CC(=O)OCC1=C(C(=O)O)N2C(=O)C(NC(=O)Cc3cccs3)C2SC1 (centres undefined),normalized growth,[1],1.01
same,normalized growth,[2],0.993
same,normalized growth,[3],1
same,normalized growth,[4],1.03
same,normalized growth,[5],0.995
same,normalized growth,[6],1.03
same,normalized growth,[7],1.01
same,normalized growth,[8],1.05
same,normalized growth,[9],1.03
same,normalized growth,[10],1.05
OC1(c2ccc(Cl)cc2)CSc2nc3cc(C(F)(F)F)ccc3n21 (centres undefined),normalized growth,[1],1.03
same,normalized growth,"locus YBR229C, strain ROT2, active compounds read low",1
same,normalized growth,"locus YDL101C, strain DUN1, active compounds read low",0.995
same,normalized growth,[11],1.01
same,normalized growth,"locus YEL061C, strain CIN8, active compounds read low",1.02
same,normalized growth,[12],1
same,normalized growth,"locus YHR030C, strain SLT2, active compounds read low",1.02
same,normalized growth,"locus YHR087W, strain rtc3, active compounds read low",1.03
same,normalized growth,"locus YJR043C, strain POL32, active compounds read low",1.01
same,normalized growth,[5],1
same,normalized growth,"locus YLR039C, strain RIC1, active compounds read low",1.09
same,normalized growth,"locus YLR058C, strain SHM2 (second series), active compounds read low",1.02
same,normalized growth,"locus YLR085C, strain ARP6, active compounds read low",1.11
same,normalized growth,"locus YLR262C, strain YPT6, active compounds read low",1.12
same,normalized growth,"locus YML094W, strain GIM5, active compounds read low",1.07
same,normalized growth,"locus YMR219W, strain ESC1, active compounds read low",1.01
same,normalized growth,[13],1.02
same,normalized growth,[6],0.991
same,normalized growth,"locus YNL298W, strain CLA4 (second series), active compounds read low",1.1
same,normalized growth,[14],1.02
same,normalized growth,"locus YNR030W, strain Alg12, active compounds read low",1.09
same,normalized growth,"locus YOL006C, strain TOP1, active compounds read low",1.08
same,normalized growth,[15],0.998
same,normalized growth,[16],1.04
same,normalized growth,"locus YPR135W, strain CTF4, active compounds read low",1.02
CN1CCN(c2ccc3ccccc3n2)CC1,normalized growth,[2],1.04
same,normalized growth,[17],0.996
same,normalized growth,[11],1
same,normalized growth,[3],0.982
same,normalized growth,[4],1
same,normalized growth,[12],1.01
same,normalized growth,[5],0.982
same,normalized growth,[18],1
same,normalized growth,[7],1.02
same,normalized growth,[8],1
same,normalized growth,[9],1.01
same,normalized growth,[14],0.982
same,normalized growth,[10],1.03
same,normalized growth,[15],0.925
same,normalized growth,[16],0.993
CN1CCN(c2nc3cc(C(F)(F)F)ccc3n3cccc23)CC1,normalized growth,[2],1
same,normalized growth,[17],0.985
same,normalized growth,[3],0.908
same,normalized growth,[4],1.01
same,normalized growth,[12],1.01
same,normalized growth,[5],0.971
same,normalized growth,[13],1
same,normalized growth,[18],0.867 (active)
same,normalized growth,"locus YNL128W, strain TEP1, active compounds read low",1.05
same,normalized growth,[6],0.88
same,normalized growth,[8],1.06
same,normalized growth,[9],1.03
same,normalized growth,[14],0.972
same,normalized growth,[10],0.919
